# Laboratory results from PubChem BioAssay (NCATS).
# Unmarked numbers belong to inactive results. Records with an inconclusive call do not appear. Entries that show only a call come without a potency. Activity calls are given as the source filed them. Calls follow the shape of the dose curve; as a rule, active = well fitted curve in the direction sought with a large enough effect; inconclusive = small, poorly fitted or top-dose-only effect, or another doubt; inactive = no such curve, though single readings can be large; an effect the other way counts as inactive or inconclusive.
# Assays:
# [1] = molecular target: Cytochrome P450 2C19 (Homo sapiens) (UniProt P33261); assay: qHTS Assay for Inhibitors and Substrates of Cytochrome P450 2C19 (AID 899); also: nearly all actives have a fitted effect of over 60% in size; also: potency is read from the fitted curve at half-maximal effect
# Summary of the method: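 Signal comes from luciferase acting on luciferin released by CYP2C19-mediated hydroxylation of Luciferin-H EGE, 10uM (KM). Assay mix: 5nM enzyme, 50mM KPO4; 60 min at 37C with NADPH regeneration. Data normalized against 57uM ketoconazole.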
# [2] = Confirmation and Secondary Assay for Modulators of Hemoglobin Beta Chain Splicing at IVS2 654 locus (AID 910);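 also: HeLa cells stably carrying EGFP split by mutant beta-globin IVS2-654 intron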
# Summary of the method: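 HeLa cells stably expressing EGFP interrupted by β-globin IVS2-654 intron, seeded overnight in Opti-MEM/2% FCS, then treated 2 days at 37 °C. Restored splicing read as total peak GFP intensity per well by laser scanning cytometry (488 nm excitation, 500–520 nm emission); 500 nM antisense PNA as control.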
# [3] = molecular target: Rap guanine nucleotide exchange factor 3 (Homo sapiens) (UniProt O95398); assay: Confirmatory qHTS for antagonist of cAMP-regulated guanine nucleotide exchange factor 3 (EPAC1) (AID 1645880); also: nearly all actives have a fitted effect of over 55% in size; also: potency is read from the fitted curve at half-maximal effect
# Summary of the method: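 Nucleotide exchange uses 100 nM EPAC1, 250 nM RAP1B-BODIPY-GDP and 50 uM GDP, with compounds in a concentration-titration series. After 5 min at room temperature, fluorescence (480 nm ex/540 nm em) is read every 5 min for 30 min. Data are normalized to control ATA and DMSO.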
# [4] = molecular target: DNA repair nuclease/redox regulator APEX1 (Homo sapiens) (UniProt P27695); assay: qHTS Validation Assay for Inhibitors of the Human Apurinic/apyrimidinic Endonuclease 1 (APE1) (AID 1705;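 also: TAMRA fluorescence gain over two minutes as APE1 cuts a quenched THF abasic duplex; series mostly up to about 57 µM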)
# Summary of the method: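 Read-out: TAMRA fluorescence (525 nm ex, 598 nm em) from cleavage of a quenched THF abasic-site duplex, 50 nM final; activity taken as intensity change between third and first of three reads 60 s apart.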
# [5] = Counterscreen for APE1 Inhibitors: Fluorescent Dye Displacement Validation Assay (AID 1707)
# Summary of the method: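 Assay buffer: Tris-HCl pH7.5 with 50mM NaCl, 2 mM MgCl2, 0.01% Tween-20. Dye 250 nM, duplex 50 nM final. Readout: decrease in ThO endpoint fluorescence, 480 nm excitation, 540 nm emission.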
# [6] = qHTS for differential inhibitors of proliferation of Plasmodium falciparum line Dd2 (AID 1882); conditions: Potency: Plasmodium falciparum Dd2 proliferation inhibition; also: nearly all actives have a fitted effect of over 65% in size; also: potency is read from the fitted curve at half-maximal effect
# Summary of the method: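 SYBR Green I DNA fluorescence read-out, ex 485/em 535 nm. Signals were normalized to 0.29 uM artemisinin and DMSO wells, then corrected using vehicle-only plates flanking each stack. Parasite growth ran 72 h in erythrocytes before lysis.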
# [7] = molecular target: Ferritin light chain (Equus caballus) (UniProt P02791); assay: qHTS Validation Assay for Identification of Novel General Anesthetics (AID 2323); also: series mostly up to about 77 µM
# Summary of the method: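 10 uM horse-spleen apoferritin + 1-AMA (50% saturated, PBS); cpd pin-transferred, 10 min RT. Ex 380/Em 535 nm endpoint. Activity normalized between free 1-AMA and 1-AMA/apoferritin; 4-parameter Hill fit of concentration-response.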
# [8] = molecular target: ATP-dependent DNA helicase Q1 (Homo sapiens) (UniProt P46063); assay: qHTS Validation Assay for Inhibitors of RecQ-Like Dna Helicase 1 (RECQ1) (AID 2353)
# Summary of the method: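 50 nM RECQ1T1 preincubated 15 min with compound in Tris pH 8.0 buffer with MgCl2, DTT, Tween-20 and 2.5 ug/ml poly(dI-dC); started with 200 nM TAMRA/BHQ-2 forked duplex and 2 mM ATP. Unwinding read as fluorescence (525/598 nm), two reads 2 h apart.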
# [9] = Validation screen for small molecules that induce DNA re-replication in MCF 10A normal breast cells (AID 463097); also: nearly all actives have a fitted effect of over 60% in size
# Summary of the method: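 250 MCF 10A cells/well; compound pin-transferred; 48 hr, 37 C, 5% CO2; Hoechst 40 min; imaged 405/500-530 nm. Hits = more high-intensity nuclei.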
# [10] = Quantitative high throughput screen for delayed death inhibitors of the malarial parasite plastid, 96 hour incubation (AID 488745); also: nearly all actives have a fitted effect of over 70% in size; also: potency is read from the fitted curve at half-maximal effect
# Summary of the method: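 P. falciparum carrying an integrated firefly luciferase reporter, grown in erythrocytes (2% hematocrit, 0.1% parasitemia final) in RPMI 1640/0.5% Albumax, was exposed to compound for 96 h (two generations) at 37 C, 5% CO2. Luminescence decrease indicated growth inhibition.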
# [11] = Quantitative high throughput screen for delayed death inhibitors of the malarial parasite plastid, 48 hour incubation (AID 488752); also: nearly all actives have a fitted effect of over 65% in size; also: potency is read from the fitted curve at half-maximal effect
# Summary of the method: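 Erythrocytes infected with P. falciparum carrying an integrated firefly luciferase reporter (2% hematocrit, 0.1% parasitemia final) were exposed to compounds in RPMI 1640/0.5% Albumax for 48 h at 37 C, 5% CO2. Growth inhibition was scored as reduced luminescence.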
# [12] = molecular target: M-phase phosphoprotein 8 (Homo sapiens) (UniProt Q99549); assay: qHTS Validation Assay for Inhibitors for MPP8 Chromodomain Interactions with Methylated Histone Tails (AID 488949); also: nearly all actives have a fitted effect of over 55% in size; also: potency is read from the fitted curve at half-maximal effect
# Summary of the method: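 AlphaScreen read-out: streptavidin donor and nickel chelate acceptor beads (final 10 ug/mL), 30 min in the dark at RT. Complex of 50 nM MPP8 and 50 nM b-H3(1-18)K9me3 peptide had been exposed to compounds for 30 min beforehand.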
# [13] = molecular target: Transient receptor potential cation channel subfamily V member 1 (Homo sapiens) (UniProt Q8NER1); assay: HTS Assay for Compounds that Act as Enhancers of the Vanilloid Receptor 1 (AID 488979)
# Summary of the method: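 TRPV1 cells loaded with Fluo-8 calcium dye; compound added and Ca2+ signal (ex 480/em 520 nm) followed 3 min, then capsaicin at EC20 added and read 2 more min to detect enhancement.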
# [14] = molecular target: Thyrotropin receptor (Homo sapiens) (UniProt P16473); assay: qHTS Assay for Antagonists of the Thyroid Stimulating Hormone Receptor (AID 488980); also: series mostly up to about 58 µM
# Summary of the method: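 TSHR-HEK293 cells; 70 uM RO 20-1724 PDE inhibitor; compound + EC80 TSH (4 nM final); anti-cAMP cryptate antibody/cAMP-d2 in lysis buffer, 30 min RT; HTRF 665/620 nm read.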
# [15] = molecular target: Voltage-gated inwardly rectifying potassium channel KCNH2 (Homo sapiens) (UniProt Q12809); assay: qHTS Assay for Small Molecule Inhibitors of the Human hERG Channel Activity (AID 588834);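 also: lower thallium flux fluorescence means stronger hERG block; nearly all actives have a fitted effect of over 50% in size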; also: potency is read from the fitted curve at half-maximal effect
# Summary of the method: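 Concentration-response qHTS measuring drop in thallium-sensitive dye signal. U2OS cells carrying BacMam hERG; compound exposure ~10 min, then stimulation buffer and 2 min read at 1 sec intervals.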
# [16] = qHTS for differential inhibitors of proliferation of Plasmodium falciparum line 3D7 (AID 1876); also: potency is read from the fitted curve at half-maximal effect
# [17] = qHTS for differential inhibitors of proliferation of Plasmodium falciparum line W2 (AID 1883); conditions: Potency: Plasmodium falciparum W2 proliferation inhibition;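 also: potency is read from the fitted curve at half-maximal effect; parasites grown with compound for 72 h before lysis and staining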
# [18] = qHTS for differential inhibitors of proliferation of Plasmodium falciparum line HB3 (AID 1886); conditions: Potency: Plasmodium falciparum HB3 proliferation inhibition;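 also: potency is read from the fitted curve at half-maximal effect; parasites grown with compound for 72 h before SYBR Green readout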
# [19] = molecular target: Galactokinase (Homo sapiens) (UniProt P51570); assay: qHTS Validation Assay for Inhibitors of Human Galactokinase (GALK) (AID 493189)
# Summary of the method: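 Luminescence from leftover ATP (Kinase-Glo Plus, 10 min) served as read-out after a 1 h room-temperature reaction of 5 nM GALK, 100 uM galactose and 35 uM ATP at pH8.0.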
# Sequence of Galactokinase (Homo sapiens) (P51570 whole entry, looked up): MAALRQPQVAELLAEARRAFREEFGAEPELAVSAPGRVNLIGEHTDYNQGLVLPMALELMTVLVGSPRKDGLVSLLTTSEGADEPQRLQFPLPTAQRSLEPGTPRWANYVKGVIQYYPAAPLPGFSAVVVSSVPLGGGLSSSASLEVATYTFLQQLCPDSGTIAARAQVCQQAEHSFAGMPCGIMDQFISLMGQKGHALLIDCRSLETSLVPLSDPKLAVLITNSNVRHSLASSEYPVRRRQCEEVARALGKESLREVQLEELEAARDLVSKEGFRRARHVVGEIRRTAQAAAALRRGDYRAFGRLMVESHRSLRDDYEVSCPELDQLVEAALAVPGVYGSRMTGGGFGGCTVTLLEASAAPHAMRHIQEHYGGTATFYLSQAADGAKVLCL
# Sequence of Cytochrome P450 2C19 (Homo sapiens) (P33261 whole entry, looked up): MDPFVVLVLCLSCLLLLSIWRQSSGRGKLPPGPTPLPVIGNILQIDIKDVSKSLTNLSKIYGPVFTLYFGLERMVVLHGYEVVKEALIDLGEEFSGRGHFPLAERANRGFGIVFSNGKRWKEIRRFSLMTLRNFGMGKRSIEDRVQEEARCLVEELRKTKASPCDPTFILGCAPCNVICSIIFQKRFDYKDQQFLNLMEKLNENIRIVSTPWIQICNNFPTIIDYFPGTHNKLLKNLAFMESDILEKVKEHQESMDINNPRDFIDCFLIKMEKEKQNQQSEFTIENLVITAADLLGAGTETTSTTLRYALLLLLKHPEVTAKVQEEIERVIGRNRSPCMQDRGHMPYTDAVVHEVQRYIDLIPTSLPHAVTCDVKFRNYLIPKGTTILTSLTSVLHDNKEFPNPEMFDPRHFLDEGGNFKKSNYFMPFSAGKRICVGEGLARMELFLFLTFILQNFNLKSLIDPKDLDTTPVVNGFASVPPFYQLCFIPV
# Sequence of ATP-dependent DNA helicase Q1 (Homo sapiens) (P46063 whole entry, looked up): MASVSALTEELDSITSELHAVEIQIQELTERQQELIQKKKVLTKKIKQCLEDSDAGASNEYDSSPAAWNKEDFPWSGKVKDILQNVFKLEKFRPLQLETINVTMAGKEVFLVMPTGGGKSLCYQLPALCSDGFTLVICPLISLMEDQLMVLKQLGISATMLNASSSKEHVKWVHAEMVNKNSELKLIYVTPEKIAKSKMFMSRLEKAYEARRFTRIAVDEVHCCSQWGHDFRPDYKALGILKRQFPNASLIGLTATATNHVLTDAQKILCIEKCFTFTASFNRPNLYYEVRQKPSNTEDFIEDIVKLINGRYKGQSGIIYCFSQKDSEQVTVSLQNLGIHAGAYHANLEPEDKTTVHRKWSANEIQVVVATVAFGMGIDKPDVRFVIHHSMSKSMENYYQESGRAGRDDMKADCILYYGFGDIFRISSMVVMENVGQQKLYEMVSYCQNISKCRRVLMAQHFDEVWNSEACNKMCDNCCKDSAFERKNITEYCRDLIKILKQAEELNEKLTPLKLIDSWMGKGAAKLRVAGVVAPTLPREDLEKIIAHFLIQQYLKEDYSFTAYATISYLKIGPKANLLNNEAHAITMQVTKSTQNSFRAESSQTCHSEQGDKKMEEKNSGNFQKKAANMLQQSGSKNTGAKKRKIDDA
# Sequence of M-phase phosphoprotein 8 (Homo sapiens) (Q99549 whole entry, looked up): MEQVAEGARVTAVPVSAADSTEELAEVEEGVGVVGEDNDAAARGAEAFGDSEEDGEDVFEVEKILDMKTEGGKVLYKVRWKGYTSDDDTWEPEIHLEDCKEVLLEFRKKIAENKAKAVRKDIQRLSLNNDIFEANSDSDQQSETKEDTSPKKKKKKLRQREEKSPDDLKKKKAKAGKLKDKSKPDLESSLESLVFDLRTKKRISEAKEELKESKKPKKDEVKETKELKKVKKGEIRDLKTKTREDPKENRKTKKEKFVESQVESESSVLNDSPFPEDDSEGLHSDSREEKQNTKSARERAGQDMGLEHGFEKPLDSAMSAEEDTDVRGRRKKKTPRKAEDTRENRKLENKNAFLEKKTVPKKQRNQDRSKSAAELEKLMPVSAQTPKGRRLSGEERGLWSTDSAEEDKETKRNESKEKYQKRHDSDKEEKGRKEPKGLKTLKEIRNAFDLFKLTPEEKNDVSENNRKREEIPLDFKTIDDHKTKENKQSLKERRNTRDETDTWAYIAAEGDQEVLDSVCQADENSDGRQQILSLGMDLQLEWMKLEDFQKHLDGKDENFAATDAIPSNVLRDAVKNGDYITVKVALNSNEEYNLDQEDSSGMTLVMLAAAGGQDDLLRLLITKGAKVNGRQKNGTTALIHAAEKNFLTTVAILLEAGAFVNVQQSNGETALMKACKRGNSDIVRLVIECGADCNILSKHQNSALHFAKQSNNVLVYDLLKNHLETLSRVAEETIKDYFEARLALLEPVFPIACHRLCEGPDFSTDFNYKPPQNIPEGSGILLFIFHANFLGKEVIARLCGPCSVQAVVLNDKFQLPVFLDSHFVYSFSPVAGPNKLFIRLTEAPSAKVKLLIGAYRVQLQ
# Sequence of DNA repair nuclease/redox regulator APEX1 (Homo sapiens) (P27695 whole entry, looked up): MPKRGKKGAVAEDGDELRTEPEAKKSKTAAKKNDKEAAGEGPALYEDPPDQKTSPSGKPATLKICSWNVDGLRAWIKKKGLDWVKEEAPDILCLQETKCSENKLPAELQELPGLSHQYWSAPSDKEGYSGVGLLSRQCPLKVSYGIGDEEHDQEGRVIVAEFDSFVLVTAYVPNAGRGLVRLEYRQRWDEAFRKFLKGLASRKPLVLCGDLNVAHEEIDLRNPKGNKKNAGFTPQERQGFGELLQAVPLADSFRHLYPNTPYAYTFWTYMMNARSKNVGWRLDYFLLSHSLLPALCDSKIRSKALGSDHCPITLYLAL
# Sequence of Thyrotropin receptor (Homo sapiens) (P16473 whole entry, looked up): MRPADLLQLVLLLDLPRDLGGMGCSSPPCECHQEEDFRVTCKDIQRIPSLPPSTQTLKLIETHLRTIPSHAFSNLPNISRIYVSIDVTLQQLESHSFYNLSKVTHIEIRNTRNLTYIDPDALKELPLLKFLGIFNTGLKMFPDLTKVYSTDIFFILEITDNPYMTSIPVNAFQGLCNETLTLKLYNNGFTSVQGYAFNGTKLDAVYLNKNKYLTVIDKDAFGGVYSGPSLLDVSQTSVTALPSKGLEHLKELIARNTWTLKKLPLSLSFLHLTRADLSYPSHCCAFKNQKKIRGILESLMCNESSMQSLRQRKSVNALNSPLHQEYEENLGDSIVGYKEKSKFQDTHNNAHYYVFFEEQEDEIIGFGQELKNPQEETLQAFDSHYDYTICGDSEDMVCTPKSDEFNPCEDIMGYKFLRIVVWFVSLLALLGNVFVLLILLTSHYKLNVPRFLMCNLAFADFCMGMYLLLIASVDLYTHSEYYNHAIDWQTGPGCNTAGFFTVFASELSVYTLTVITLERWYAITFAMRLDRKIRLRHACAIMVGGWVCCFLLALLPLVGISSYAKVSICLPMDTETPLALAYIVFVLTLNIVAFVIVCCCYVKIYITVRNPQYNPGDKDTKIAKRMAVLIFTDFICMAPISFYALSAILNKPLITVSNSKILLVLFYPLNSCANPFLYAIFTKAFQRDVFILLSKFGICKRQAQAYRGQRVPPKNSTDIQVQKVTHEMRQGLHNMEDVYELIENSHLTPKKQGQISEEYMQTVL
# Sequence of Ferritin light chain (Equus caballus) (P02791 2-175 limits assumed): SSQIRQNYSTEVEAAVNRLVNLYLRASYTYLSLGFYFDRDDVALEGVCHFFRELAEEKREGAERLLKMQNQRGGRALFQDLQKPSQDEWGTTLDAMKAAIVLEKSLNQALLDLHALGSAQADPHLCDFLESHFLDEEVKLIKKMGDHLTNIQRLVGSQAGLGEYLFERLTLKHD
# Sequence of Rap guanine nucleotide exchange factor 3 (Homo sapiens) (O95398 whole entry, looked up): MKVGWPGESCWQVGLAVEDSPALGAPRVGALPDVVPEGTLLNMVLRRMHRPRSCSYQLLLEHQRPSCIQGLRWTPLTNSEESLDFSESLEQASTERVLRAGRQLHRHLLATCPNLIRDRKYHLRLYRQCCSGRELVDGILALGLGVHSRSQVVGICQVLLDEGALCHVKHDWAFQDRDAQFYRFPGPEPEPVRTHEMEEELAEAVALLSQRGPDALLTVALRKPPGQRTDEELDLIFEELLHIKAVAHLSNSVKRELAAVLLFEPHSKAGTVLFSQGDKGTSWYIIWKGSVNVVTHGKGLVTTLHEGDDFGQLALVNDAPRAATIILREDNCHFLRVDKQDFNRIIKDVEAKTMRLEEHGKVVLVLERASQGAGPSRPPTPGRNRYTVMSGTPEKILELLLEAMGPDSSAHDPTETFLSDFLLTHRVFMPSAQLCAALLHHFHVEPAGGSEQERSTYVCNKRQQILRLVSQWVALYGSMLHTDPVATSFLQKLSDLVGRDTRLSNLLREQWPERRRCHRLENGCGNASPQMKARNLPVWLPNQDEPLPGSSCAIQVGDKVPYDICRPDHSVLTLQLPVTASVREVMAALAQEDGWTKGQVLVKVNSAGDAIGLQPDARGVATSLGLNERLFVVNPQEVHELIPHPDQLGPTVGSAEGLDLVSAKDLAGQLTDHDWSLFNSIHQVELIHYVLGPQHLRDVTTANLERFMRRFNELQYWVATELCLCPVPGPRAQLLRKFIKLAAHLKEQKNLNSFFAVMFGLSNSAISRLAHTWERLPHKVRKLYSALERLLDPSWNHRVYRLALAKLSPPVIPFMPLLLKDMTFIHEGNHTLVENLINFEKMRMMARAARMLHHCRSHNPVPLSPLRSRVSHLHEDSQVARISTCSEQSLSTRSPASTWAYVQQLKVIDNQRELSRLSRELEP
compound,measurement,setting,value
COc1ccc2[nH]cc(CCNc3ncnc4ccc(-c5ccccc5C#N)cc34)c2c1,Potency,[1],2 µM (active)
same,Potency,[2],inactive
same,Potency,[3],inactive
O=c1c(O)c(-c2ccc(O)c(O)c2)oc2c(OC3OC(CO)C(O)C(O)C3O)c(O)cc(O)c12 (stereo not given),Potency,[3],inactive
C=CC(C1=CC(=O)C(OC)=CC1=O)c1ccccc1 (stereo not given),Potency,[2],inactive
COc1ccc(C(=O)O)c(O)c1OC,Potency,[2],inactive
same,Potency,[3],inactive
COc1cccc(-c2cncnc2NCc2ccc(OC)cc2OC)c1,Potency,[1],1.26 µM (active)
same,Potency,[2],inactive
O=C(O)c1cc(O)c2c(c1)C(=O)c1cc(O)cc(O)c1C2=O,Potency,[2],inactive
COc1ccc2c(c1)OCc1c-2oc2cc(OC)ccc12,Potency,[2],inactive
same,Potency,[3],inactive
COC(=O)CCCOc1ccc(Cl)cc1Cl,Potency,[3],inactive
N#C/C(=C\c1ccc(O)c(O)c1)C(=O)NCCCCc1ccccc1,Potency,[3],15.7 µM (active)
CC(=O)OC1CC2C(C)(C)CCC(=O)[C@@]2(C)C2CC[C@@]3(C)C(c4ccoc4)OC(=O)C4OC43[C@]12C (stereo not given in full),Potency,[2],inactive
same,Potency,[3],inactive
CN(Cc1ccco1)c1nc(-c2ccccc2Cl)nc2ccccc12,Potency,[3],inactive
COC(=O)c1c(OC)cc2c(c1C)Oc1c(Cl)c(O)c(Cl)c(C)c1C(=O)O2,Potency,[2],inactive
O=C1CC[C@@]23/C=C/C(=O)NCCCCNCCCNC(=O)/C=C/c4ccc(c2c4)OC3C1 (stereo not given in full),Potency,[2],inactive
same,Potency,[3],inactive
CC(=O)Oc1ccc2c(c1C(C)C)CCC1C(C)(C)CCC[C@@]21C (stereo not given in full),Potency,[2],inactive
same,Potency,[3],inactive
CCOC(=O)c1c(C)cc(OC)cc1O,Potency,[2],inactive
same,Potency,[3],inactive
COc1ccc(-c2nc3cnc(Nc4cccc(OC)c4)nc3n(CCC#N)c2=O)cc1,Potency,[3],inactive
COc1ccc2c(c1)OCC(Cc1ccc(OC)c(OC(C)=O)c1)C2=O (stereo not given),Potency,[3],inactive
COc1cc(C/C=C/c2ccccc2)c(OC)cc1O,Potency,[2],inactive
same,Potency,[3],inactive
COc1cc(-c2coc3cc(OCc4ccccc4)c(OC)c(O)c3c2=O)cc(O)c1OC,Potency,[2],inactive
same,Potency,[3],inactive
COc1ccc2c(c1)OC/C(=C/c1ccc(O)c(O)c1)C2=O,Potency,[2],inactive
CN(Cc1ccco1)c1nc(-c2cccc(C#N)c2)nc2ccccc12,Potency,[3],inactive
NCC1OC(n2cnc3c(=O)[nH]c(N)nc32)C(O)C1O (stereo not given),Potency,[2],inactive
same,Potency,[3],inactive
COc1ccccc1CNc1ncnc2ccc(-c3cccnc3)cc12,Potency,[3],inactive
COC(=O)c1c(OC)cc2c(c1C)Oc1c(Cl)c(OC(C)=O)c(Cl)c(C)c1C(=O)O2,Potency,[2],inactive
same,Potency,[3],inactive
Nc1nc2n[nH]nc2c(=O)[nH]1,Potency,[3],inactive
C#C[C@]1(OC(C)=O)CCC2C3CCC4=CC(=O)CCC4C3CC[C@]21C (stereo not given in full),Potency,[2],inactive
same,Potency,[3],inactive
N[C@H](C(=O)O)C(O)C(O)C(O)CO (stereo not given in full),Potency,[2],inactive
same,Potency,[3],inactive
COc1cccc(-c2nc(Nc3ccncc3)c3ccccc3n2)c1,Potency,[1],3.16 µM (active)
same,Potency,[2],inactive
same,Potency,[3],inactive
CC1=CC2C(CC1=O)C(C)=CCC2C(C)C (stereo not given),Potency,[2],inactive
same,Potency,[3],inactive
CC1(C)C(O)CC[C@]2(C)C1CC[C@@]1(C)C2C(=O)C=C2[C@@H]3C[C@@](C)(C(=O)O)CC[C@@]3(C)CCC21C (stereo not given in full),Potency,[2],inactive
same,Potency,[3],inactive
O=c1c(-c2ccccc2)coc2cc(O)cc(O)c12,Potency,[2],inactive
same,Potency,[3],44.4 µM (active)
O=C(c1cccc(F)c1)N1CCC[C@@]2(CCN(C(c3ccccc3)c3ccccc3)C2)C1,Potency,[3],inactive
Nc1ncnc2c1ncn2[C@@H]1O[C@H](COP(=O)(O)OP(=O)(O)OP(=O)(O)OP(=O)(O)OC[C@@H]2O[C@H](n3cnc4c(N)ncnc43)[C@@H](O)[C@@H]2O)[C@H](O)[C@H]1O,outcome,[4],inactive
same,outcome,[5],inactive
same,Potency,[6],inactive
same,outcome,[7],inactive
same,outcome,[8],inactive
same,outcome,[9],inactive
same,Potency,[10],inactive
same,Potency,[11],inactive
same,Potency,[12],inactive
same,outcome,[13],inactive
same,outcome,[14],inactive
same,Potency,[15],inactive
CN1CCN(c2ncc3nc(-c4cccc(C#N)c4)c(=O)n(C[C@H]4CCCO4)c3n2)CC1,Potency,[1],inactive
NC(=NCc1ccc(Cl)c(Cl)c1)NC(=O)c1nc(Cl)c(N)nc1N,outcome,[4],inactive
same,outcome,[5],inactive
same,Potency,[16],0.282 µM (active)
same,Potency,[6],1.58 µM (active)
same,Potency,[17],1 µM (active)
same,Potency,[18],0.501 µM (active)
same,outcome,[7],inactive
same,outcome,[8],inactive
same,Potency,[10],0.586 µM (active)
same,Potency,[11],0.37 µM (active)
same,Potency,[12],50.1 µM (active)
same,outcome,[14],inactive
same,outcome,[19],inactive
same,Potency,[15],2 µM (active)
COc1cc2c3cc1Oc1c(OC)c(OC)cc4c1[C@@H](Cc1ccc(O)c(c1)Oc1ccc(cc1)C[C@@H]3N(C)CC2)N(C)CC4,Potency,[1],inactive
COc1ccc(-c2cc(=O)c3c(OC)c(OC)c(OC)c(OC)c3o2)cc1OC,Potency,[2],inactive
C=C[C@](C)(O)CCC1C(=C)CC(OC(C)=O)C2C(C)(C)CCCC12C (stereo not given in full),Potency,[2],inactive
Nc1ncnc2c1nc(Br)n2C1O[C@H]2COP(=O)(O)O[C@@H]2C1O (stereo not given in full),outcome,[4],inactive
same,outcome,[5],inactive
same,Potency,[17],5.62 µM (active)
same,Potency,[18],6.31 µM (active)
same,outcome,[7],inactive
same,outcome,[8],inactive
same,outcome,[9],inactive
same,Potency,[11],inactive
same,outcome,[13],inactive
same,outcome,[14],inactive
same,outcome,[19],inactive
same,Potency,[15],inactive
Nc1c2ccccc2nc2ccccc12 (tested in a mixture with another compound),Potency,[2],inactive
CC(=O)OC1c2c(ccc3ccc(=O)oc23)OC(C)(C)C1OC(=O)CC(C)C (stereo not given),Potency,[2],inactive
CN1CCc2c(cc(O)c(O)c2Cl)C(c2cccc(Cl)c2)C1 (stereo not given),outcome,[4],inactive
same,outcome,[5],inactive
same,Potency,[16],3.55 µM (active)
same,Potency,[6],11.2 µM (active)
same,Potency,[17],5.01 µM (active)
same,Potency,[18],8.91 µM (active)
same,outcome,[8],inactive
same,outcome,[9],inactive
same,Potency,[10],18.5 µM (active)
same,Potency,[12],39.8 µM (active)
same,outcome,[13],inactive
same,outcome,[14],inactive
same,outcome,[19],inactive
same,Potency,[15],12.6 µM (active)
